Measurements as given in the supplement of paper PMC10849652.
Of roughly 7,900 targets only a part is listed; those with a hit were picked by preference. About 0.6% of all pairs of compound and target were hits.

Legend:
Test in all cases: log2 fold change, soluble protein after heating vs DMSO (PISA); higher = thermal stabilisation; K562 cells, 10 uM, 30 min; active = over 0.2 and 3.5 SD of the protein, either way, in both replicates (recomputed)
volasertib = compound: CC[C@@H]1C(=O)N(C)c2cnc(Nc3ccc(C(=O)N[C@H]4CC[C@H](N5CCN(CC6CC6)CC5)CC4)cc3OC)nc2N1C(C)C [volasertib]
Outline: (§1)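 K562 cells at 2×10^6 cells/mL were treated with 10 μM compound for 30 min. Aliquots were heated for 3 min across 48°C-58°C, pooled, and extracted in PBS with 0.5% NP-40 at 4°C; soluble protein was the supernatant after 21,000xg for 90 min. Soluble protein was quantified by TMTpro 16plex LC-MS/MS with channel sums equalised, and reported as log2 fold change in thermal stability against DMSO controls, with values from duplicates.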

[1] = compound: CC[C@H](C)N1C=C(C2=C(C=C(C=C21)C3=CN=C(C=C3)N4CCNCC4)C(=O)NCC5=C(C=C(NC5=O)C)C)C
Outline: as §1

epoxomicin = compound: CC[C@H](C)[C@@H](C(=O)N[C@@H]([C@@H](C)O)C(=O)N[C@@H](CC(C)C)C(=O)[C@]1(CO1)C)NC(=O)[C@H]([C@@H](C)CC)N(C)C(=O)C [epoxomicin]
Outline: as §1

[2] = compound: CCn1c(C(=O)N(C2CC2)C2CC2)cc2c3c(ncn3C)c(Nc3cc(C)n(C)n3)nc21
Outline: as §1

[3] = compound: CCn1cc(-c2ccnc3[nH]c(-c4cccc(CN(C)C)c4)cc23)c(-c2ccc(NC(=O)N(C)C)cc2)n1
Outline: as §1

[4] = compound: CN(C)CC(=O)Nc1ccc2[nH]c(=O)c3ccccc3c2c1
Outline: as §1

rosiglitazone = compound: CN(CCOC1=CC=C(C=C1)C[C@H]2C(=O)NC(=O)S2)C3=CC=CC=N3 (racemic) [rosiglitazone]
Outline: as §1

[5] = compound: CN1C2=C(C3=C1C(=O)N(N=C3)CC4=CC(=CC=C4)N)SC(=C2)S(=O)C
Outline: as §1

[6] = compound: CN1CCC(CNc2ccc3ncc(-c4cccc(OC(F)(F)F)c4)n3n2)CC1
Outline: as §1

saracatinib = compound: CN1CCN(CCOc2cc(OC3CCOCC3)c3c(Nc4c(Cl)ccc5c4OCO5)ncnc3c2)CC1 [saracatinib]
Outline: as §1

sotrastaurin = compound: CN1CCN(c2nc(C3=C(c4c[nH]c5ccccc45)C(=O)NC3=O)c3ccccc3n2)CC1 [sotrastaurin]
Outline: as §1

alvocidib = compound: CN1CC[C@H](c2c(O)cc(O)c3c(=O)cc(-c4ccccc4Cl)oc23)[C@H](O)C1 [alvocidib]
Outline: as §1

Tubastatin A = compound: CN1CCc2c(c3ccccc3n2Cc2ccc(C(=O)NO)cc2)C1 [Tubastatin A]
Outline: as §1

[7] = compound: CNC(=O)C1=CC=CC=C1NC2=NC(=NC=C2Cl)NC3=C(C=C(C=C3)N4CCOCC4)OC
Outline: as §1

defactinib = compound: CNC(=O)c1ccc(Nc2ncc(C(F)(F)F)c(NCc3nccnc3N(C)S(C)(=O)=O)n2)cc1 [defactinib]
Outline: as §1

[8] = compound: CNc1nc(-c2ccc3c(N)n[nH]c3c2)cc(N2C[C@@H](C(=O)NC3CCCCC3)CC[C@H]2C)n1
Outline: as §1

[9] = compound: COC(=O)[C@H](CCSC)NC(=O)C1=C(C=C(C=C1)NC[C@H](CS)N)C2=CC=CC=C2
Outline: as §1

[10] = compound: CC[C@@H]1C(=O)N(C)c2cnc(Nc3ccc(C(=O)NC4CCN(C)CC4)cc3OC)nc2N1C1CCCC1
Outline: as §1

rucaparib = compound: CNCc1ccc(-c2[nH]c3cc(F)cc4c3c2CCNC4=O)cc1 [rucaparib]
Outline: as §1

encorafenib = compound: COC(=O)N[C@@H](C)CNc1nccc(-c2cn(C(C)C)nc2-c2cc(Cl)cc(NS(C)(=O)=O)c2F)n1 [encorafenib]
Outline: as §1

Measured: log2 fold change

JAK3 (UniProt P52333)
Sequence of UniProt P52333 (P52333 whole entry, looked up): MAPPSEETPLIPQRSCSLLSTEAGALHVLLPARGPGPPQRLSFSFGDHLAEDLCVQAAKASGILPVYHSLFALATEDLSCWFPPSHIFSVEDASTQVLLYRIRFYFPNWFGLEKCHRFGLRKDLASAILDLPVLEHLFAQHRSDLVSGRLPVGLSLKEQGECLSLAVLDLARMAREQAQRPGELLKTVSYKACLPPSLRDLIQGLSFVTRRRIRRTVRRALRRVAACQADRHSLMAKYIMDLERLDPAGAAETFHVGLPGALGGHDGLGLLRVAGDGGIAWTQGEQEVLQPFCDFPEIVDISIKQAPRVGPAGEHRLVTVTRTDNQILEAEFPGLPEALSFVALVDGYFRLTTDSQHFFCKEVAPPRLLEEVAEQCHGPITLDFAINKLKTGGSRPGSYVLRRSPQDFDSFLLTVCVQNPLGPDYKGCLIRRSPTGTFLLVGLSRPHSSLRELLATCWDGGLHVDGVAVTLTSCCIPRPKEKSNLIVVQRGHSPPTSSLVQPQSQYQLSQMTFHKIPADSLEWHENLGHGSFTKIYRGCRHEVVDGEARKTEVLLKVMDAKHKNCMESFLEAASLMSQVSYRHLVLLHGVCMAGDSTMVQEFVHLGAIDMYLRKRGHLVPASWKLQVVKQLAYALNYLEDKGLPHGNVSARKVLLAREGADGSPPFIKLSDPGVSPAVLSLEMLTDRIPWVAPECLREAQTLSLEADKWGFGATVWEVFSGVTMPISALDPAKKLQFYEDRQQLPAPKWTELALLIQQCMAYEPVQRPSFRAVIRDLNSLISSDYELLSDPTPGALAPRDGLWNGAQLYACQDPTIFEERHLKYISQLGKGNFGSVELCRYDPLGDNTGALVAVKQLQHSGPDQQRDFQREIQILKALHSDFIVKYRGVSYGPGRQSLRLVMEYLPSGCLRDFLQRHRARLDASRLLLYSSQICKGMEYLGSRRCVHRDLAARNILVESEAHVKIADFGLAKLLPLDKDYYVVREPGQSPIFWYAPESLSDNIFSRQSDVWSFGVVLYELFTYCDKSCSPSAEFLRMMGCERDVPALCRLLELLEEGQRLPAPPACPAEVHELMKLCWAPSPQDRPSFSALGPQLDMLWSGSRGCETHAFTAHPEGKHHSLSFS
inactive: volasertib -0.075 | [1] 0.09 | epoxomicin -0.033 | [2] 0.081 | [3] 0.128 | [4] -0.042 | rosiglitazone 0.011 | [5] -0.01 | [6] 0.012 | saracatinib -0.03 | sotrastaurin -0.042 | alvocidib 0.004 | Tubastatin A -0.016 | [7] 0.116 | defactinib 0.003 | [8] -0.158 | [9] -0.056

LYN isoform 2 (UniProt P07948)
Sequence of UniProt P07948 (P07948 whole entry, looked up): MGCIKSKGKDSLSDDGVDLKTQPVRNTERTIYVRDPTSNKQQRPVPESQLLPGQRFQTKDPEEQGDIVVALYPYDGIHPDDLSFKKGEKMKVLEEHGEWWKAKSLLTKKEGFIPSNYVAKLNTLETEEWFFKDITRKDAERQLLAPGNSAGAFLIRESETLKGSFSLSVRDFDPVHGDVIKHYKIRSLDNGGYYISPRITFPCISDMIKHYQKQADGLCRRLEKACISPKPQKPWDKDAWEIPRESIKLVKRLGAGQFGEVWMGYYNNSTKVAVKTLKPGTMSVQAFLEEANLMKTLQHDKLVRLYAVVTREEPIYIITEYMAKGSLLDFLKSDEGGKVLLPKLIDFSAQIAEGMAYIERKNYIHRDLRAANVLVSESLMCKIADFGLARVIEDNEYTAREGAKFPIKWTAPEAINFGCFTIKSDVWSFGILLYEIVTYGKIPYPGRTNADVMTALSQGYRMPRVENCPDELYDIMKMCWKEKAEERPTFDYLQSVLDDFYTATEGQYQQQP
inactive: volasertib -0.003 | [1] 0.036 | epoxomicin 0.246 | [2] 0.076 | [4] 0.007 | sotrastaurin 0.034 | alvocidib 0.015 | [7] 0.043 | defactinib -0.035 | [9] -0.004

KMT5A (UniProt Q9NQR1)
inactive: [3] 0.091 | [6] -0.2 | sotrastaurin -0.18

LGALS8 isoform 2 (UniProt O00214)
active: [6] 0.93
inactive: [10] 0.19 | epoxomicin -0.05 | [2] -0.029 | [3] -0.121 | [4] 0.067 | rosiglitazone -0.263 | [5] 0.328 | saracatinib -0.359 | sotrastaurin -0.323 | alvocidib 0.053 | Tubastatin A 0.07 | [7] -0.244 | defactinib 0.104 | rucaparib 0.306 | [8] 0.141 | encorafenib 0.218 | [9] -0.051

LMNA isoform 2 (UniProt P02545)
inactive: Tubastatin A 0.052

IGFBP6 (UniProt P24592)
inactive: [4] -0.186 | [5] 0.107 | saracatinib 0.011 | alvocidib 0.136 | defactinib 0.144 | [8] -0.094 | [9] 0.055

LMBR1 isoform 3 (UniProt Q8WVP7)
Sequence of UniProt Q8WVP7 (Q8WVP7 whole entry, looked up): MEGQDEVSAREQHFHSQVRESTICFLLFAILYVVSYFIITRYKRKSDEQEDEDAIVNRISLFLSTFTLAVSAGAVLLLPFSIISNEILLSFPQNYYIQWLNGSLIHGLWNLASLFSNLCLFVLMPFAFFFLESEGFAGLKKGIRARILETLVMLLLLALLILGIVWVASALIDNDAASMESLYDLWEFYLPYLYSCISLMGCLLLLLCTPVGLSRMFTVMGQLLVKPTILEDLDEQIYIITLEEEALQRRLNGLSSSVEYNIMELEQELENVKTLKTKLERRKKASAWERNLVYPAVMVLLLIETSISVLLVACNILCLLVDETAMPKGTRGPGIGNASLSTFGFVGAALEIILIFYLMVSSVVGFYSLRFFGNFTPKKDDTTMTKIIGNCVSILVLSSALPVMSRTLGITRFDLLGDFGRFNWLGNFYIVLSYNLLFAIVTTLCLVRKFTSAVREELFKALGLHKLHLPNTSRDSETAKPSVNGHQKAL
inactive: volasertib -0.452 | epoxomicin 0.26 | [2] -0.074 | [3] -0.456 | [4] 0.049 | rosiglitazone -0.037 | [5] 0.033 | [6] -0.314 | saracatinib 0.085 | sotrastaurin -0.004 | alvocidib -0.06 | Tubastatin A 0.079 | [7] -0.045 | defactinib -0.104 | [8] -0.009 | [9] 0.132

IKZF1 isoform 2 (UniProt Q13422)
inactive: [1] -0.011 | [2] -0.034 | [4] -0.043 | rosiglitazone 0.078 | sotrastaurin 0.049 | alvocidib -0.101 | Tubastatin A -0.123 | [7] 0.05 | defactinib -0.106 | [9] -0.02

MED29 (UniProt Q9NX70)
Sequence of UniProt Q9NX70 (Q9NX70 whole entry, looked up): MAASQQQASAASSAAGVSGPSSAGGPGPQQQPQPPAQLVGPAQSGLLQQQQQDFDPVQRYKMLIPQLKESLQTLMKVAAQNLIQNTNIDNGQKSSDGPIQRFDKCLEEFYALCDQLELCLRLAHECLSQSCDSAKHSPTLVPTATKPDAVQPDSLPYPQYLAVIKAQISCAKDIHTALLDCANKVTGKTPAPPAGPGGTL
inactive: volasertib -0.115 | [1] 0.055 | [2] -0.044 | [5] -0.056 | saracatinib -0.033 | [7] 0.004 | [8] 0.001

MAGED1 isoform 2 (UniProt Q9Y5V3)
inactive: volasertib -0.306 | [1] -0.01 | epoxomicin -0.053 | [2] 0.01 | [4] 0.012 | [5] 0.399 | saracatinib -0.073 | sotrastaurin -0.196 | alvocidib 0.002 | [7] 0.015 | defactinib 0.036 | [8] 0.117 | [9] 0.197

LRRFIP1 isoform 4 (UniProt Q32MZ4)
inactive: epoxomicin -0.113 | [2] -0.1 | [3] 0.212 | [5] 0.105 | [6] 0.349 | saracatinib 0.008 | alvocidib 0.481 | [7] -0.111 | [8] -0.089

LEPROT (UniProt O15243)
Sequence of UniProt O15243 (O15243 whole entry, looked up): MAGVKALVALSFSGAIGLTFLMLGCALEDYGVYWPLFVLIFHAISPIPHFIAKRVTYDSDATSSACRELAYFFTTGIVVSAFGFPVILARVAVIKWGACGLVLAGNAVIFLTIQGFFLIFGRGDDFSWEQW
inactive: [10] -0.052 | epoxomicin 0.129 | [2] -0.11 | [3] 0.075 | [5] 0.117 | [6] -0.03 | saracatinib -0.261 | alvocidib 0.071 | Tubastatin A -0.133 | [7] 0.087 | rucaparib 0.028 | [8] -0.25 | encorafenib -0.077

LRRCC1 (UniProt Q9C099)
inactive: [5] 0.281 | saracatinib 0 | Tubastatin A 0.292 | [8] 0.06

MAPK11 (UniProt Q15759)
Sequence of UniProt Q15759 (Q15759 whole entry, looked up): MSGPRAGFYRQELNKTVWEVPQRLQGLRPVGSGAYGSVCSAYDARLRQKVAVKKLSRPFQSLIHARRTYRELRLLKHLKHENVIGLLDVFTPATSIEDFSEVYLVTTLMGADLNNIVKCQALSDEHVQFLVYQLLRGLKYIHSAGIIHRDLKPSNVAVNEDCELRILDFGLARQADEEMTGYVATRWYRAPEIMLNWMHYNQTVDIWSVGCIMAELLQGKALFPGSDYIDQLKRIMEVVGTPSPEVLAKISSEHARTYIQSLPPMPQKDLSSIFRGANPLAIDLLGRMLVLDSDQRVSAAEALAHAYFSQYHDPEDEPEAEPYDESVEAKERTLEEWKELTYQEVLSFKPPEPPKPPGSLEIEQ
inactive: [2] -0.332 | [3] 0.025 | [6] -0.263 | Tubastatin A 0.208 | [7] 0.615

MED7 (UniProt O43513)
inactive: volasertib 0.139 | [1] -0.287 | epoxomicin 0.127 | [2] 0.015 | [4] 0.021 | rosiglitazone -0.059 | [5] -0.172 | saracatinib -0.026 | sotrastaurin 0.151 | alvocidib -0.072 | Tubastatin A -0.145 | [7] -0.056 | defactinib -0.015 | [8] -0.006 | [9] 0.012

IPP (UniProt Q9Y573)
inactive: rosiglitazone -0.24

KIF1B isoform 3 (UniProt O60333)
Sequence of UniProt O60333 (O60333 whole entry, looked up): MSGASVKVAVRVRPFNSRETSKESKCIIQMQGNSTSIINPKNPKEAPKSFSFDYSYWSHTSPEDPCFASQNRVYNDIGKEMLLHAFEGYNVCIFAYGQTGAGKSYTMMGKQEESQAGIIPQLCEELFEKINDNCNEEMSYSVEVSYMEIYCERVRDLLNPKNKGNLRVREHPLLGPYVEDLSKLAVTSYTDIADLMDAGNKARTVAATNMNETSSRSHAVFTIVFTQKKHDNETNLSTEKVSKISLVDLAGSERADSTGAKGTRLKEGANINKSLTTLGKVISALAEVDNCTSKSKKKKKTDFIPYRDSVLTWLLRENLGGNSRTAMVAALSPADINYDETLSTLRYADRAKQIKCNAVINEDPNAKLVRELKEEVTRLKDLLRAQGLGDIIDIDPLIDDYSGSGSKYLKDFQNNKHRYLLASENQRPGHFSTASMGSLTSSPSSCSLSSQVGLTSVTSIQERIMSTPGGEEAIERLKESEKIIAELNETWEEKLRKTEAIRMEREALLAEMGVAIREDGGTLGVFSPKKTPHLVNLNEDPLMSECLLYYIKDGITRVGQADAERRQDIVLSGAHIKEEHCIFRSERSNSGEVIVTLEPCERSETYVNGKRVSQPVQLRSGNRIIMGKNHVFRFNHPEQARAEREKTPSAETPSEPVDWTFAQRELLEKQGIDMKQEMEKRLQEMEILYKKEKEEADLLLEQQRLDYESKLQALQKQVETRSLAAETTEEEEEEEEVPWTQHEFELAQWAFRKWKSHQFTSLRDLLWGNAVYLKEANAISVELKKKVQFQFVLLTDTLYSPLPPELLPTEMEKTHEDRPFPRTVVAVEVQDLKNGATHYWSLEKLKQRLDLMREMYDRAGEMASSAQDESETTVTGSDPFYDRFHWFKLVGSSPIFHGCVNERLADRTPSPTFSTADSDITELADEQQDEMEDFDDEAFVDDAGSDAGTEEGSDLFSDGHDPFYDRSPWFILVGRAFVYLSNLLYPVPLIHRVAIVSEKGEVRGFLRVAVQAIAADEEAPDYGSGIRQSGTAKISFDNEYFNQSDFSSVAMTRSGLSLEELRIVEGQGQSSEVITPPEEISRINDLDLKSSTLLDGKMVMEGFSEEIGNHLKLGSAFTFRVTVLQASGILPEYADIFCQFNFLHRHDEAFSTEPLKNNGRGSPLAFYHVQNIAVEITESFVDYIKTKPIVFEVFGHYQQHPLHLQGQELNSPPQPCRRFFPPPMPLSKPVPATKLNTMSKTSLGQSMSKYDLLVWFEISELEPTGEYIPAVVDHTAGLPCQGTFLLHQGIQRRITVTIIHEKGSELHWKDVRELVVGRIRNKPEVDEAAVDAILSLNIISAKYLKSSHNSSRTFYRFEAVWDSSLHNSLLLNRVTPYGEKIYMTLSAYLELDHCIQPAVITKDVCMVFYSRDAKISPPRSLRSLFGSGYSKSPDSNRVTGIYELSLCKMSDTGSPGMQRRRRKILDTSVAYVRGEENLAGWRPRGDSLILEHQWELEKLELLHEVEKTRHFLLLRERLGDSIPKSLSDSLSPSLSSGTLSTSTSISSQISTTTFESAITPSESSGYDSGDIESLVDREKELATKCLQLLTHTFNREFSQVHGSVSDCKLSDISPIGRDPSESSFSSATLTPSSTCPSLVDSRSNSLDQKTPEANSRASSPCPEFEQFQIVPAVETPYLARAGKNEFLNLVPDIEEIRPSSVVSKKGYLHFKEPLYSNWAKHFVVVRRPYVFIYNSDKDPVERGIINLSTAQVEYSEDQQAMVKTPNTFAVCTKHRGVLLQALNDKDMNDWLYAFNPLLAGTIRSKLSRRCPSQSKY
inactive: [10] 0.193 | [4] -0.032 | defactinib 0.127 | rucaparib -0.046 | encorafenib -0.222 | [9] 0.17

LIN52 (UniProt Q52LA3)
inactive: [5] 0.003 | saracatinib 0.038 | [8] -0.059

MAML1 (UniProt Q92585)
inactive: epoxomicin 0.059 | [2] -0.092 | [4] -0.055 | sotrastaurin -0.051 | alvocidib 0.062 | defactinib -0.179 | [9] -0.327
active: [7] 0.644

IKZF1 (UniProt R9R4D9)
inactive: volasertib 0.085 | [3] -0.247 | [5] 0.229 | [6] 0.05 | saracatinib 0.019 | alvocidib 0.155 | Tubastatin A -0.158 | [8] -0.038

IGFBP3 isoform 2 (UniProt P17936)
inactive: volasertib -0.507 | epoxomicin -0.251 | [3] 0.075 | [4] -0.238 | [5] 0.199 | [6] -0.555 | saracatinib -0.092 | sotrastaurin 0.245 | alvocidib 0.251 | Tubastatin A 0.001 | defactinib 0.17 | [8] -0.08 | [9] 0.045

MFSD12 isoform 3 (UniProt Q6NUT3)
inactive: [10] -0.005 | [2] 0.077 | [3] -0.006 | [5] 0.075 | [6] -0.305 | saracatinib -0.154 | sotrastaurin -0.172 | alvocidib -0.04 | Tubastatin A 0.031 | [7] 0.042 | rucaparib -0.14 | [8] -0.144 | encorafenib 0.196

KIF21A (UniProt H0YI78)
inactive: [2] -0.05 | [7] -0.012

MAPK7 (UniProt Q13164)
inactive: epoxomicin 0.093 | [3] -0.049 | [6] -0.125

MAP2K5 (UniProt Q13163)
inactive: [5] 0.457 | saracatinib 0.445 | alvocidib -0.008 | [8] 0.004

KIF13A isoform 4 (UniProt Q9H1H9)
inactive: sotrastaurin -0.027 | alvocidib -0.091

LUZP1 (UniProt Q86V48)
inactive: volasertib -0.021 | [1] -0.026 | epoxomicin -0.22 | [2] 0.09 | [3] 0.026 | [4] 0.035 | rosiglitazone 0.026 | [5] 0.026 | [6] -0.039 | saracatinib 0.075 | sotrastaurin -0.088 | alvocidib 0.229 | Tubastatin A 0.13 | [7] -0.022 | defactinib -0.498 | [8] 0.002 | [9] -0.209

INTS5 (UniProt Q6P9B9)
inactive: volasertib -0.152 | [1] 0.049 | epoxomicin 0.052 | [2] -0.046 | [4] -0.003 | rosiglitazone 0.212 | [5] -0.133 | saracatinib -0.051 | sotrastaurin -0.06 | Tubastatin A -0.133 | [7] -0.086 | defactinib -0.058 | [8] 0.044 | [9] 0

LDLRAP1 (UniProt Q5SW96)
inactive: [2] -0.045 | rosiglitazone -0.023 | [7] -0.014

LOX (UniProt P28300)
inactive: [1] -0.191 | [2] -0.028 | rosiglitazone 0.072 | [7] -0.303

ITM2C (UniProt Q9NQX7)
inactive: volasertib -0.312 | [1] 0.049 | epoxomicin -0.149 | [2] -0.096 | [3] -0.104 | [4] -0.046 | rosiglitazone 0.069 | [5] 0.125 | [6] 0.218 | saracatinib -0.007 | sotrastaurin -0.072 | alvocidib 0.034 | [7] 0 | defactinib 0.039 | [8] -0.003 | [9] -0.045

LAPTM4B (UniProt Q86VI4)
Sequence of UniProt Q86VI4 (Q86VI4 whole entry, looked up): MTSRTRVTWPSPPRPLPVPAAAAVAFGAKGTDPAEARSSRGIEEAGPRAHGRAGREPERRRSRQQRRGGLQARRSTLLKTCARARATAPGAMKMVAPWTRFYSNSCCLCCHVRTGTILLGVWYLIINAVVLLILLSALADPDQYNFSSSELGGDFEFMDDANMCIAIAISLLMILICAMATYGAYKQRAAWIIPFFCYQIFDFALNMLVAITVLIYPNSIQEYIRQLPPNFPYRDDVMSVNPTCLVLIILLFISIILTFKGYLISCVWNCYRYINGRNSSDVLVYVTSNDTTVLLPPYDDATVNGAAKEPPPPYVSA
inactive: [10] 0.063 | [2] -0.12 | [3] 0.216 | rosiglitazone -0.024 | sotrastaurin -0.194 | [7] 0.007 | rucaparib 0 | encorafenib 0.009
active: [6] 0.968

MAP3K20 isoform 2 (UniProt Q9NYL2)
inactive: volasertib -0.1 | [1] -0.067 | epoxomicin -0.03 | [2] 0.018 | sotrastaurin 0.059 | Tubastatin A 0.093 | [7] -0.024

ITGA2B (UniProt P08514)
inactive: volasertib 0.134 | [1] -0.211 | epoxomicin -0.089 | [2] -0.011 | [3] -0.173 | [4] 0.067 | [5] 0.117 | [6] -0.07 | saracatinib 0.025 | sotrastaurin -0.03 | alvocidib 0.111 | Tubastatin A -0.043 | [7] 0.037 | defactinib 0.059 | [8] -0.036 | [9] 0.058
